34 molecules from ChEMBL document CHEMBL1961873, “Compounds: GSK PKIS; Assays: Nanosyn kinase panel” (2012) can be followed below.

Sequence of Tyrosine-protein kinase BTK (Homo sapiens) (Q06187 whole entry): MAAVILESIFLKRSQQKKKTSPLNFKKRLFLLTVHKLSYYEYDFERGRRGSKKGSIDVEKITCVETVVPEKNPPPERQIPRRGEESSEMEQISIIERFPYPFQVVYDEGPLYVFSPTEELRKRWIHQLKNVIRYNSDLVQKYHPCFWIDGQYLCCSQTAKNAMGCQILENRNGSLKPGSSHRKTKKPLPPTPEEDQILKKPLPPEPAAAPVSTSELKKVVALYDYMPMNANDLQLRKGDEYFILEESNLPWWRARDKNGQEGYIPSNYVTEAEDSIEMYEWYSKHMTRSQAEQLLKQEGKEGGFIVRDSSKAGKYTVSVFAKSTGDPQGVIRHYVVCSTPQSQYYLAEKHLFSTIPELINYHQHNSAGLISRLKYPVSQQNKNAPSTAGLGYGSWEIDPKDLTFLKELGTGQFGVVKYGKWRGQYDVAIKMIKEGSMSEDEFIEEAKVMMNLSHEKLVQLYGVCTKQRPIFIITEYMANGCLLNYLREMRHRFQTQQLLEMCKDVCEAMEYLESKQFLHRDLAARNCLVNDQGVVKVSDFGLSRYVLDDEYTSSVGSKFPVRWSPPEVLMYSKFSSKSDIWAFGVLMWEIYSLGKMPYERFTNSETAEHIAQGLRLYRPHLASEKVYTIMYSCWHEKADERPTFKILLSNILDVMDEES

The first test concerns the target Tyrosine-protein kinase BTK (Homo sapiens) (UniProt Q06187). To be noted: at 1 µM.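 Further: values are mean percent inhibition of BTK across replicate measurements.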
Broadly, the inhibition is the change of the read-out against control, counted positive when it falls. With `COc1ccc(-c2oc3ncnc(N)c3c2-c2ccc(NC(=O)Nc3cc(C(F)(F)F)ccc3F)cc2)cc1`, the inhibition amounted to 13.3%.

For the molecule `Fc1cccc(COc2ccc(Nc3ncnc4sc(-c5ccco5)cc34)cc2Cl)c1`, the inhibition turned out to be 1.35%.

With `COc1cc(N2CCN(C(C)C)CC2)ccc1Nc1nc(Nc2ccc(F)cc2C(N)=O)c2cc[nH]c2n1`, the inhibition is -0.07%.

As to `CN(C)CCOc1ccc(-c2nc(-c3ccncc3)c(-c3ccc4c(c3)CC/C4=N\O)[nH]2)cc1`, the inhibition is 1.19%.

Regarding `NC(=O)c1sc(-n2cnc3ccc(C(F)(F)F)cc32)cc1OCc1ccccc1Br`, the inhibition is -2.44%.

In the case of `Nc1nc(-c2cccc(Cl)c2)c(-c2ccc3ncccc3n2)s1`, the inhibition is -0.84%.

For `CCCN1CCC(c2ccc(Nc3nc(Nc4cc(F)ccc4C(N)=O)c4cc[nH]c4n3)c(OC)c2)CC1`, the inhibition was -1.71%.

For the molecule `CCn1cc(-c2ccnc3[nH]ccc23)c(-c2cccc(NC(=O)Nc3ccc(OCc4ccccc4)cc3)c2)n1`, the inhibition turned out to be 3.3%.

With `NS(=O)(=O)c1ccc(Nc2ncc(-c3ccccc3)o2)cc1`, the inhibition was 1.06%.

As for `CCCN(CCS(C)(=O)=O)Cc1ccc(-c2ccc3ncnc(Nc4ccc(OCc5cccc(F)c5)c(Cl)c4)c3c2)o1`, the inhibition came out at 0.03%.

For `CCN(CC)S(=O)(=O)c1ccc(OC)c(Nc2ncc(-c3ccccc3)o2)c1`, the inhibition was 3.38%.

Turning to `CS(=O)(=O)CCNCc1coc(-c2ccc3ncnc(Nc4ccc(OCc5ccccc5)cc4)c3c2)c1`, the inhibition amounted to 2.66%.

For the molecule `N#Cc1c(NC(=O)CN2CCOCC2)sc2c1CCCC2`, the inhibition is 3.11%.

For the molecule `COc1cccc(-n2ncc3c(N/N=C/c4ccc(F)cc4)ncnc32)c1`, the inhibition is 1.13%.

Turning to `O=C(O[C@H]1CN[C@H](C#Cc2cc3ncnc(Nc4ccc(Cc5ccccc5)cc4)c3s2)C1)N1CCOCC1`, the inhibition came to 1.44%.

On to `COc1cc2c(cc1Nc1nc(Nc3ccsc3C(N)=O)c3cc[nH]c3n1)N(C(=O)CN(C)C)CCC2(C)C`, for which the inhibition amounted to 1.1%.

For the molecule `CCc1nn2ncccc2c1-c1ccnc(NC2CC2)n1`, the inhibition stood at 0.76%.

As for `Cc1ccc(O)cc1Nc1ccnc2cc(-c3ccccn3)ccc12`, the inhibition worked out at 34.5%.

In a further test the target is Tyrosine-protein kinase CSK (Homo sapiens) (UniProt P41240). To be noted: at 0.1 µM.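 Further: value given is the averaged percent inhibition of CSK kinase activity, from the GSK PKIS kinase inhibitor set screening panel.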
Sequence of Tyrosine-protein kinase CSK (Homo sapiens) (P41240 2-450 limits assumed): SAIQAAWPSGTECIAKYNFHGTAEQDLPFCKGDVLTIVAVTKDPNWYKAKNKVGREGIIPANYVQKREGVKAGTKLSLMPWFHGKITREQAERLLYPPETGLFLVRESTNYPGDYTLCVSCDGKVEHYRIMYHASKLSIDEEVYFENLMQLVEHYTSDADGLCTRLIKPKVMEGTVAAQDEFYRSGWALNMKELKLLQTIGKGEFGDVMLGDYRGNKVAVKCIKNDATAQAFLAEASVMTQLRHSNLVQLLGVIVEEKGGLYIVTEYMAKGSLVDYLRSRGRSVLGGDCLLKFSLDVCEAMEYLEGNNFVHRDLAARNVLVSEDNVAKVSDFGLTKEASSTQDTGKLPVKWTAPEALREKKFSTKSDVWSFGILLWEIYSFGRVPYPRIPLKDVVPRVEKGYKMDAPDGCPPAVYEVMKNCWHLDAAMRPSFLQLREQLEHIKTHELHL
In the case of `CNC(=O)c1cccc(C#Cc2cncnc2Nc2ccc(OCc3cccc(F)c3)c(Cl)c2)c1`, the inhibition came to 1.96%.

As to `Fc1ccc(-c2cc(-c3c[nH]nc3-c3ccccn3)ccn2)cc1`, the inhibition was determined as 5.1%.

Turning to `CN1CCC(n2cnc(-c3ccc(F)cc3)c2-c2ccnc(Nc3ccccc3)n2)CC1`, the inhibition was found to be 5.97%.

As to `CCn1c(-c2nonc2N)nc2c(C#CC(C)(C)O)ncc(OC3CCNCC3)c21`, the inhibition was found to be 3.49%.

For the molecule `COc1cccc(-c2c[nH]c3c(N/N=C/c4ccncc4)ncnc23)c1`, the inhibition was determined as 4.78%.

For `Cc1ccc2c(-c3ccnc(Nc4ccccc4)n3)c(-c3ccc(F)cc3)nn2n1`, the inhibition amounted to 3.99%.

With `COC(=O)Nc1nc2ccc(Oc3ccc(NC(=O)Nc4cccc(Cl)c4)cc3)cc2[nH]1`, the inhibition was 1.23%.

With `COc1ccc(-c2cc(-c3c[nH]nc3-c3ccccn3)ccn2)cc1`, the inhibition was determined as 7.77%.

Consider `COc1cc(/C=N/Nc2ncnc3[nH]ncc23)ccc1O`, for which the inhibition was found to be 7.17%.

For `[O-][S+]1CCN(Cc2ccc(-c3ccc4ncnc(Nc5ccc(OCc6cccc(F)c6)c(Cl)c5)c4c3)o2)CC1`, the inhibition was 6.74%.

Consider `CCNC(=O)O[C@H]1CN[C@H](C#Cc2cc3ncnc(Nc4ccc(OCc5cccc(F)c5)c(Cl)c4)c3s2)C1`, for which the inhibition was found to be 5.58%.

As for `CC1=C(C(=O)Nc2cc(Cl)c3[nH]ncc3c2)C(c2ccc(C(F)(F)F)cc2)CC(=O)N1` (configuration not stated), the inhibition stood at 4.43%.

`c1ccc(-c2nc3n(c2-c2ccc4c(c2)OCO4)CCC3)nc1`: the inhibition was found to be 1.01%.

For `CCOc1ccc2c(-c3ccnc(Nc4cccc(C(F)(F)F)c4)n3)cnn2n1`, the inhibition came to 1.57%.

Turning to `CCN1CCC(CC(=O)Nc2n[nH]c3nnc(-c4cccc(F)c4F)cc23)CC1`, the inhibition was -1.69%.

Consider `COc1ccc2[nH]c3c4[nH]c5ccc(OC)cc5c4c4c(c3c2c1)C(=O)NC4=O`, for which the inhibition worked out at 4.3%.

`COc1ccc(-c2oc3ncnc(N)c3c2-c2ccc(NC(=O)Nc3cc(C(F)(F)F)ccc3F)cc2)cc1`: the inhibition came out at 10.9%.

On to `Fc1cccc(COc2ccc(Nc3ncnc4sc(-c5ccco5)cc34)cc2Cl)c1`, for which the inhibition was -0.1%.

For the molecule `COc1cc(N2CCN(C(C)C)CC2)ccc1Nc1nc(Nc2ccc(F)cc2C(N)=O)c2cc[nH]c2n1`, the inhibition was 1.42%.

Take `CN(C)CCOc1ccc(-c2nc(-c3ccncc3)c(-c3ccc4c(c3)CC/C4=N\O)[nH]2)cc1`: the inhibition worked out at 6.25%.

For the molecule `NC(=O)c1sc(-n2cnc3ccc(C(F)(F)F)cc32)cc1OCc1ccccc1Br`, the inhibition was 4.79%.

Turning to `Nc1nc(-c2cccc(Cl)c2)c(-c2ccc3ncccc3n2)s1`, the inhibition was 5.57%.

For `CCCN1CCC(c2ccc(Nc3nc(Nc4cc(F)ccc4C(N)=O)c4cc[nH]c4n3)c(OC)c2)CC1`, the inhibition came out at 1.38%.

For `CCn1cc(-c2ccnc3[nH]ccc23)c(-c2cccc(NC(=O)Nc3ccc(OCc4ccccc4)cc3)c2)n1`, the inhibition was -0.47%.

On to `NS(=O)(=O)c1ccc(Nc2ncc(-c3ccccc3)o2)cc1`, for which the inhibition amounted to 6.51%.

For the molecule `CCCN(CCS(C)(=O)=O)Cc1ccc(-c2ccc3ncnc(Nc4ccc(OCc5cccc(F)c5)c(Cl)c4)c3c2)o1`, the inhibition stood at 1.98%.

Take `CCN(CC)S(=O)(=O)c1ccc(OC)c(Nc2ncc(-c3ccccc3)o2)c1`: the inhibition is 1.59%.

Regarding `CS(=O)(=O)CCNCc1coc(-c2ccc3ncnc(Nc4ccc(OCc5ccccc5)cc4)c3c2)c1`, the inhibition was found to be 0.42%.

`N#Cc1c(NC(=O)CN2CCOCC2)sc2c1CCCC2`: the inhibition is 6.19%.

Regarding `COc1cccc(-n2ncc3c(N/N=C/c4ccc(F)cc4)ncnc32)c1`, the inhibition stood at 3.3%.

As to `O=C(O[C@H]1CN[C@H](C#Cc2cc3ncnc(Nc4ccc(Cc5ccccc5)cc4)c3s2)C1)N1CCOCC1`, the inhibition is -1.2%.

In the case of `COc1cc2c(cc1Nc1nc(Nc3ccsc3C(N)=O)c3cc[nH]c3n1)N(C(=O)CN(C)C)CCC2(C)C`, the inhibition turned out to be 2.59%.

As for `CCc1nn2ncccc2c1-c1ccnc(NC2CC2)n1`, the inhibition worked out at 0.85%.

On to `Cc1ccc(O)cc1Nc1ccnc2cc(-c3ccccn3)ccc12`, for which the inhibition came out at 14.5%.
